# Experimental data from publication PMC7862700, “An all-to-all approach to the identification of sequence-specific readers for epigenetic DNA modifications on cytosine”.
# Experiments:
# Experiment in all cases: DAPPL (digital affinity profiling via proximity ligation, sequencing); 10 mM Tris-HCl pH 7.5, 50 mM NaCl, 1 mM DTT, 4% glycerol, room temperature, 30 min; GST-TFs on glutathione beads, 16-mer random dsDNA library, 0.1% formaldehyde crosslink after washing; high values mean tight binding
# FLI1 = biological target: T1, FLI1 (Homo sapiens, UniProt Q01543 1-452); settings: protein: recombinant; tags: N-terminal GST; dsDNA, one strand shown
# T1 sequence: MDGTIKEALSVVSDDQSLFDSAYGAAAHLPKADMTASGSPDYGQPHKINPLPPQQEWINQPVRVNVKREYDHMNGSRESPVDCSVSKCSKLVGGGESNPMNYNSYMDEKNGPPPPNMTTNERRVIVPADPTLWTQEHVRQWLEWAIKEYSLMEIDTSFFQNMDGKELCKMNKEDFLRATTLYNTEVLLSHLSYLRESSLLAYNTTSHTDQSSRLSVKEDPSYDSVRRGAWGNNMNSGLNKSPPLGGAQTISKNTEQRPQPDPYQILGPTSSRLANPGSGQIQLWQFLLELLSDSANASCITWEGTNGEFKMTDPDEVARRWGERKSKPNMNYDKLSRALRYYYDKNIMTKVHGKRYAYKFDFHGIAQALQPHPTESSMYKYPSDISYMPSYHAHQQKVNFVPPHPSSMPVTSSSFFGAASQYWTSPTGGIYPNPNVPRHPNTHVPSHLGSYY
# How it was run: (§1)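 GST fusions of human transcription factors were expressed in yeast and captured with glutathione beads. Once given DNA barcodes and pooled alongside a tag-only sample, they were incubated for 30 min at room temperature with 200 nmole of a random double-stranded 16-mer DNA library in Tris/NaCl/DTT/glycerol buffer, then washed, crosslinked (0.1% formaldehyde), proximity-ligated, PCR-amplified and sequenced on an Illumina NextSeq500. The binding signal of each hexamer is its read frequency for a factor divided by its frequency for the tag-only sample.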
# ELK1 = biological target: T2, ELK1 (Homo sapiens, UniProt P19419 1-428); settings: protein: recombinant; tags: N-terminal GST; dsDNA, one strand shown
# T2 sequence: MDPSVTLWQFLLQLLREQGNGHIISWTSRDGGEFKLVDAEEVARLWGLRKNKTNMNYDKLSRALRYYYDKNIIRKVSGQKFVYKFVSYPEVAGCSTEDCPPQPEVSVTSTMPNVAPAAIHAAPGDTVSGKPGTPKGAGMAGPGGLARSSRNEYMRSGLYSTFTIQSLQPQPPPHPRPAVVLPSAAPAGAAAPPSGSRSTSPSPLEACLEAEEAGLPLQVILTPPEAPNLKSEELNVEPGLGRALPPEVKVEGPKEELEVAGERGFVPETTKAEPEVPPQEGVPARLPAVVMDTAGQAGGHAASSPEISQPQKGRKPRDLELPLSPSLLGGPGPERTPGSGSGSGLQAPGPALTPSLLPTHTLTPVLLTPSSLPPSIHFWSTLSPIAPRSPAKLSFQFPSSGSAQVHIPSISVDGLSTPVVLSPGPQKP
# How it was run: as §1
# GABPA = biological target: T3, GABPA (Homo sapiens, UniProt Q06546 1-454); settings: protein: recombinant; tags: N-terminal GST; dsDNA, one strand shown
# T3 sequence: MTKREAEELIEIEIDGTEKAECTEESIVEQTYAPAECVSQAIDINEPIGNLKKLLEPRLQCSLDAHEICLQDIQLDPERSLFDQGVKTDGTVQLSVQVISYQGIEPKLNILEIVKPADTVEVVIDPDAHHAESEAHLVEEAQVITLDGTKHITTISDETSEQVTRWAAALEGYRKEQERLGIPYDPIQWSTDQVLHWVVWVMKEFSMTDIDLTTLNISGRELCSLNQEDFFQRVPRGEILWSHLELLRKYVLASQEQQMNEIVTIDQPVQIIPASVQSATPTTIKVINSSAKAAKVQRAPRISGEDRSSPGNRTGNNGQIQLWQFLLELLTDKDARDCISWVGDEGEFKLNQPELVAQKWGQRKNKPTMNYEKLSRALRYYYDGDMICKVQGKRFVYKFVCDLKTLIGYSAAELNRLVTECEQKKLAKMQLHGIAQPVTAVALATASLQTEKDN
# How it was run: as §1
# ERG = biological target: T4, ERG (Homo sapiens, UniProt P11308 1-479); settings: protein: recombinant; tags: N-terminal GST; dsDNA, one strand shown
# T4 sequence: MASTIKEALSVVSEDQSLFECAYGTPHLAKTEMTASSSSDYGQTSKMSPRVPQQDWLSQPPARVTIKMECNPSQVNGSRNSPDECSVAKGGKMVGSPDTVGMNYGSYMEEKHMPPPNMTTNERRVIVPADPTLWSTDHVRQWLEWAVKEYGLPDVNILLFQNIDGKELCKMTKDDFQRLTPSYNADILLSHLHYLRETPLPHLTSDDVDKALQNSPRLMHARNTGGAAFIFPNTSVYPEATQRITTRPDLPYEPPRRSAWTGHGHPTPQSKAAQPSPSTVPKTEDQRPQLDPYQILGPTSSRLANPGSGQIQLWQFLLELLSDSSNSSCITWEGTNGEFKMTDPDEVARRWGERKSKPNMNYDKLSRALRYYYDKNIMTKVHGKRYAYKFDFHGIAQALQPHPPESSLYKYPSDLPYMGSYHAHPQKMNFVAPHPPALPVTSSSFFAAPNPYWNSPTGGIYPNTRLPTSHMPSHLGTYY
# How it was run: as §1
# ELF1 = ELF1 (Homo sapiens, UniProt P32519 1-619); settings: protein: recombinant; tags: N-terminal GST; dsDNA, one strand shown
# ELF1, sequence (P32519 whole entry): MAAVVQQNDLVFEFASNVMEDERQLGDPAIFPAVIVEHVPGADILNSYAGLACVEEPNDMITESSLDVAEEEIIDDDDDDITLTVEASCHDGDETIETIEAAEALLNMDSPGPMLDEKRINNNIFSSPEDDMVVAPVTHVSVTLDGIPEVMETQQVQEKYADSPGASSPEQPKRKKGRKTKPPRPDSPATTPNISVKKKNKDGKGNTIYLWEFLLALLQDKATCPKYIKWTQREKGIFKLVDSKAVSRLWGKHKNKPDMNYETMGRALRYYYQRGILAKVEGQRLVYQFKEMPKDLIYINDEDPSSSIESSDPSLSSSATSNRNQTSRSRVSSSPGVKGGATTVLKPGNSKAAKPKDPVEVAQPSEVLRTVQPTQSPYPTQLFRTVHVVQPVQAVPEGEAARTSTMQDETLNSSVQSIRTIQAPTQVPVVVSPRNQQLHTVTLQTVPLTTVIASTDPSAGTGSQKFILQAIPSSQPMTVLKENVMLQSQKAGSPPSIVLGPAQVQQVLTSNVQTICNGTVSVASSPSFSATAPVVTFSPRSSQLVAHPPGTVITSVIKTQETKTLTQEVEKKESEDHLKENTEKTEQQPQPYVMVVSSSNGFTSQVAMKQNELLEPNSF
# How it was run: as §1
# EHF = biological target: T5, EHF (Homo sapiens, UniProt Q9NZC4 1-300); settings: protein: recombinant; tags: N-terminal GST; dsDNA, one strand shown
# T5 sequence: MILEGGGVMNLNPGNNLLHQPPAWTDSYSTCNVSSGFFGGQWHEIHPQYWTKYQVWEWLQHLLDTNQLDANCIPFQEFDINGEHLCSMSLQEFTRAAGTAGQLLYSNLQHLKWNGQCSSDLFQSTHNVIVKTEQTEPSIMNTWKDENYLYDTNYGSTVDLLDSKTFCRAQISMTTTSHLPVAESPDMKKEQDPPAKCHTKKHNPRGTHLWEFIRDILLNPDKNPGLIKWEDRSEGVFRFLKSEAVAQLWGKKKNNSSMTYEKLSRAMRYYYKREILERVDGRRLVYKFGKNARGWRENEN
# How it was run: as §1
# SPI1 = SPI1 (Homo sapiens, UniProt P17947 1-270); settings: protein: recombinant; tags: N-terminal GST; dsDNA, one strand shown
# How it was run: as §1
# SPIB = SPIB (Homo sapiens, UniProt Q01892 1-262); settings: protein: recombinant; tags: N-terminal GST; dsDNA, one strand shown
# SPIB, sequence (Q01892 whole entry): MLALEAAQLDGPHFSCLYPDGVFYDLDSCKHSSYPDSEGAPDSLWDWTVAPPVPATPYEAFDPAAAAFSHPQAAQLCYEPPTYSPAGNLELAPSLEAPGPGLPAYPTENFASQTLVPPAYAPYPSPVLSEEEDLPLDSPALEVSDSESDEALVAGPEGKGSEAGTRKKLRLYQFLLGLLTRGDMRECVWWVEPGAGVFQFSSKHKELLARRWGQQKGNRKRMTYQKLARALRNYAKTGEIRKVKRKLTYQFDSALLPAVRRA
# How it was run: as §1
# ELK3 = biological target: T6, ELK3 (Homo sapiens, UniProt P41970 1-407); settings: protein: recombinant; tags: N-terminal GST; dsDNA, one strand shown
# T6 sequence: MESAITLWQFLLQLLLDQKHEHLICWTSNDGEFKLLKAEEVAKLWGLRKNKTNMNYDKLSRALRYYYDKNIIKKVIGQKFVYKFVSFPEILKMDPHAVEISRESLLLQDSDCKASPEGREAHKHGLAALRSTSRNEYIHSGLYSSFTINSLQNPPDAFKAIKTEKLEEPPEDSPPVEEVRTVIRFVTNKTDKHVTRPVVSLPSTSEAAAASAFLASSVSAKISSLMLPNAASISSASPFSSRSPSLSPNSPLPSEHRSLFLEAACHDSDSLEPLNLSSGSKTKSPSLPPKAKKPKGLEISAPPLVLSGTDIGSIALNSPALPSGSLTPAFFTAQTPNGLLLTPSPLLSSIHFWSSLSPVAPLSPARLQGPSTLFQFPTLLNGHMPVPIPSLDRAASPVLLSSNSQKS
# How it was run: as §1
# FEV = biological target: T7, FEV (Homo sapiens, UniProt Q99581 1-238); settings: protein: recombinant; tags: N-terminal GST; dsDNA, one strand shown
# T7 sequence: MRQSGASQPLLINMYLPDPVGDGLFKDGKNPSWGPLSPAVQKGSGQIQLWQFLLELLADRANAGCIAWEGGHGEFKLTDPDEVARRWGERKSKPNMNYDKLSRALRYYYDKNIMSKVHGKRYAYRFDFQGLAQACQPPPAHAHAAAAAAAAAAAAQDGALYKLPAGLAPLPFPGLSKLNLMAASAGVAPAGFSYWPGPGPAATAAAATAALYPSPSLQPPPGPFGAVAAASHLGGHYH
# How it was run: as §1
# ETV5 = ETV5 (Homo sapiens, UniProt P41161 1-510); settings: protein: recombinant; tags: N-terminal GST; dsDNA, one strand shown
# ETV5, sequence (P41161 whole entry): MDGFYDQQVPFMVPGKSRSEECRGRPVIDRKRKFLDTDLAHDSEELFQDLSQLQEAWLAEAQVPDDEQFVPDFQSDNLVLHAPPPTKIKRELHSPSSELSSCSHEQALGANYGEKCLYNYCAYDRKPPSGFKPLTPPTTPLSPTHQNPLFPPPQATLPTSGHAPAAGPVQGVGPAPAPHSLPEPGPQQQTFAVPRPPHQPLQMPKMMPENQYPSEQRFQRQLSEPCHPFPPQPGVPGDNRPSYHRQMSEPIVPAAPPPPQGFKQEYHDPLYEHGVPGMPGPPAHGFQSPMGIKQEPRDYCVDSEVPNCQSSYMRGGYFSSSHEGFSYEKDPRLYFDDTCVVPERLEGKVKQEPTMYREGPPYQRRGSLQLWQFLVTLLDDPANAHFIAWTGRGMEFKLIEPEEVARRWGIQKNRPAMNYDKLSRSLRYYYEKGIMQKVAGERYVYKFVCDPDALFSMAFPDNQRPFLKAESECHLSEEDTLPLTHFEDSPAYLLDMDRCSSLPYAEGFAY
# How it was run: as §1
# HSF1 = HSF1 (Homo sapiens, UniProt Q00613 1-529); settings: protein: recombinant; tags: N-terminal GST; chain copies: 3; dsDNA, one strand shown
# HSF1, sequence (Q00613 whole entry): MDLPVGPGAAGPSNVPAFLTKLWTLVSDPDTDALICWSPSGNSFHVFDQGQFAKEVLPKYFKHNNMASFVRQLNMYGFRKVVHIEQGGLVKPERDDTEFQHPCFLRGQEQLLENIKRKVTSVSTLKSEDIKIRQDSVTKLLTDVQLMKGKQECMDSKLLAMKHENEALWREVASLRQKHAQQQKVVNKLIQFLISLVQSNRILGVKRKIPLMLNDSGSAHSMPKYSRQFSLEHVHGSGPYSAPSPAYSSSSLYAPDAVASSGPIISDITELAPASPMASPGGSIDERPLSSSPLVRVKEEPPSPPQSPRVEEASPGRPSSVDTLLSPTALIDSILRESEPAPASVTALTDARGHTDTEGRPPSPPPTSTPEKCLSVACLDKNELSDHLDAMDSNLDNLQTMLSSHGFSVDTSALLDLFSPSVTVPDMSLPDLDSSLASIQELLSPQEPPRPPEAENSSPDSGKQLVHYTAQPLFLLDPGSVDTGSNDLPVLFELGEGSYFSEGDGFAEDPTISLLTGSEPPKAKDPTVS
# How it was run: as §1
# SPIC = biological target: T8, SPIC (Homo sapiens, UniProt Q8N5J4 1-248); settings: protein: recombinant; tags: N-terminal GST; dsDNA, one strand shown
# T8 sequence: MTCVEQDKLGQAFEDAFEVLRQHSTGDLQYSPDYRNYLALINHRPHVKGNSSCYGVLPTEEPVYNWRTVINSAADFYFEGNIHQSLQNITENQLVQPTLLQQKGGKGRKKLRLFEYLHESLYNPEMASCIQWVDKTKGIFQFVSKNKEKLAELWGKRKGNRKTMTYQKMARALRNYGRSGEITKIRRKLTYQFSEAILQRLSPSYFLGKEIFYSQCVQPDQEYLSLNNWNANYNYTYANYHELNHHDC
# How it was run: as §1
# ELF4 = ELF4 (Homo sapiens, UniProt Q99607 1-663); settings: protein: recombinant; tags: N-terminal GST; dsDNA, one strand shown
# ELF4, sequence (Q99607 whole entry): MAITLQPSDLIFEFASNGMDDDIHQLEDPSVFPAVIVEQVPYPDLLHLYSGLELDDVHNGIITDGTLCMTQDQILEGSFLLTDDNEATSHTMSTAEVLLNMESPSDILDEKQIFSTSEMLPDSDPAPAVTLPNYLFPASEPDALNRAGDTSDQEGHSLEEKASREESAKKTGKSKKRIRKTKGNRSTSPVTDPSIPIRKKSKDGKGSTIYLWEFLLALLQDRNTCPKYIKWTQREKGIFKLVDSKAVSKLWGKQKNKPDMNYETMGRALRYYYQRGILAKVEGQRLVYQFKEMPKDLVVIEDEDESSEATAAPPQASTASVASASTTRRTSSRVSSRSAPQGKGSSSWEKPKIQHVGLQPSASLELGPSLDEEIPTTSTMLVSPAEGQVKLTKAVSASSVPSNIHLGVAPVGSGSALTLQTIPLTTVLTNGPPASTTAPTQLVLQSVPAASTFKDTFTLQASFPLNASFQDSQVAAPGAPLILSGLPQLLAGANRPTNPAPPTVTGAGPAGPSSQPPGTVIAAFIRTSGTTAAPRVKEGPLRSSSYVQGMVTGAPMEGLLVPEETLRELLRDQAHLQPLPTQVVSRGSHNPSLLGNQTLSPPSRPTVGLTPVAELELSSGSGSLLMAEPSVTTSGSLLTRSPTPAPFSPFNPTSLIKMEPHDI
# How it was run: as §1
# ELK4 = biological target: T9, ELK4 (Homo sapiens, UniProt P28324-2 1-405); settings: protein: recombinant; tags: N-terminal GST; dsDNA, one strand shown
# T9 sequence: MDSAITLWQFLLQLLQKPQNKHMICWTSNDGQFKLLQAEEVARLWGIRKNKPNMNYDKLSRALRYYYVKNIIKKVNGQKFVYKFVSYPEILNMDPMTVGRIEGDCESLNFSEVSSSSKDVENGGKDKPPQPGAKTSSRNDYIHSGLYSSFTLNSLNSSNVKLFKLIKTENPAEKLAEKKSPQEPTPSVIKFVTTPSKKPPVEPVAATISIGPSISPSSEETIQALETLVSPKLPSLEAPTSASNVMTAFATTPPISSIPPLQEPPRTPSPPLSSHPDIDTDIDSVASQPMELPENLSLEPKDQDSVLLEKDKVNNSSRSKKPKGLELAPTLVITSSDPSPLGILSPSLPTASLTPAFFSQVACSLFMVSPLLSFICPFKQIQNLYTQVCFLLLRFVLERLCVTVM
# How it was run: as §1
# ETV2 = biological target: T10, ETV2 (Homo sapiens, UniProt O00321 1-342); settings: protein: recombinant; tags: N-terminal GST; dsDNA, one strand shown
# T10 sequence: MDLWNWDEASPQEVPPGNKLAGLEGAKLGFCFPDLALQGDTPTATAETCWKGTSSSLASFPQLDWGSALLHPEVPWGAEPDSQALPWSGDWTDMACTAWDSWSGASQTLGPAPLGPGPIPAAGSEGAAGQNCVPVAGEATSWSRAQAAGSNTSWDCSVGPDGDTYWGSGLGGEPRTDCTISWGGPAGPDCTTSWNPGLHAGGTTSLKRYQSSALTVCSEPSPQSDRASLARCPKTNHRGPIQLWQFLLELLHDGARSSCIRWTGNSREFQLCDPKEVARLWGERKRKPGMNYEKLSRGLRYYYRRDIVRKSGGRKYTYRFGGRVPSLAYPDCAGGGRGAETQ
# How it was run: as §1
# ELF3 = biological target: T11, ELF3 (Homo sapiens, UniProt P78545 1-371); settings: protein: recombinant; tags: N-terminal GST; dsDNA, one strand shown
# T11 sequence: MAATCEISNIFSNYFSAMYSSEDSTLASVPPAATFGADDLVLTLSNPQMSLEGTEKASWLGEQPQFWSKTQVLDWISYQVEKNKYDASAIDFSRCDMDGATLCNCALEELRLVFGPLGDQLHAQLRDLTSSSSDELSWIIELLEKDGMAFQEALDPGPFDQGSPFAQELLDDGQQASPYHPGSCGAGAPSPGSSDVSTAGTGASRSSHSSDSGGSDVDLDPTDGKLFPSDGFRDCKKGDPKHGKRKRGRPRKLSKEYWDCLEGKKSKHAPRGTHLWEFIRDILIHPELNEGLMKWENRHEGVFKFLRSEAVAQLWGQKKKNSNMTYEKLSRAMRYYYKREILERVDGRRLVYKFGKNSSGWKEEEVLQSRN
# How it was run: as §1
# CRX = CRX (Homo sapiens, UniProt O43186 1-299); settings: protein: recombinant; tags: N-terminal GST; dsDNA, one strand shown
# CRX, sequence (O43186 whole entry): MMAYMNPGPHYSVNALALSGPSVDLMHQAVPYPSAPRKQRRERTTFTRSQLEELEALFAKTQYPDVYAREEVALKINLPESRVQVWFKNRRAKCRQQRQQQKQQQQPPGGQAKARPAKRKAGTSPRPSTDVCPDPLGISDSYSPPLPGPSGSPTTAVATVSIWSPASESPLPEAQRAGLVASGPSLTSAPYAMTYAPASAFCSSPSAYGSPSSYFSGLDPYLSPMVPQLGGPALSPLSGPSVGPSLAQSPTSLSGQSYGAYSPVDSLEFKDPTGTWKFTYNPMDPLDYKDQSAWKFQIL
# How it was run: as §1
# ETV1 = ETV1 (Homo sapiens, UniProt P50549 1-477); settings: protein: recombinant; tags: N-terminal GST; dsDNA, one strand shown
# ETV1, sequence (P50549 whole entry): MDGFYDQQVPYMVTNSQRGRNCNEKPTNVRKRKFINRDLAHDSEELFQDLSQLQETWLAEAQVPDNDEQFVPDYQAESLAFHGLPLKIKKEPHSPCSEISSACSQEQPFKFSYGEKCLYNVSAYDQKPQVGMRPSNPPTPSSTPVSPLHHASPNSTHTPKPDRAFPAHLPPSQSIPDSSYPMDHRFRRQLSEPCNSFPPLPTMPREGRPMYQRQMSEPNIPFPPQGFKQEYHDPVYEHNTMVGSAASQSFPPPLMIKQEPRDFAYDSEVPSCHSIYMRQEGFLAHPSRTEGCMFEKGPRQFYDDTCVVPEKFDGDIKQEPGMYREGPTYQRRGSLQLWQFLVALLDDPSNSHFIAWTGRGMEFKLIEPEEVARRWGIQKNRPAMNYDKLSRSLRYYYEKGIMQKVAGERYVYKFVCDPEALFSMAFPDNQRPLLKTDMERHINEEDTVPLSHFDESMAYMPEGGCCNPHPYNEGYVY
# How it was run: as §1
sequence,measurement,setting,value
CTCGCA,binding signal,FLI1,"1.34 fold enrichment (6-mer frequency, TF over GST control)"
same,binding signal,ELK1,"1.25 fold enrichment (6-mer frequency, TF over GST control)"
same,binding signal,GABPA,"1.29 fold enrichment (6-mer frequency, TF over GST control)"
same,binding signal,ERG,"1.29 fold enrichment (6-mer frequency, TF over GST control)"
same,binding signal,ELF1,"1.27 fold enrichment (6-mer frequency, TF over GST control)"
same,binding signal,EHF,"1.3 fold enrichment (6-mer frequency, TF over GST control)"
same,binding signal,SPI1,"1.27 fold enrichment (6-mer frequency, TF over GST control)"
same,binding signal,SPIB,"1.22 fold enrichment (6-mer frequency, TF over GST control)"
same,binding signal,ELK3,"1.17 fold enrichment (6-mer frequency, TF over GST control)"
same,binding signal,FEV,"1.32 fold enrichment (6-mer frequency, TF over GST control)"
same,binding signal,ETV5,"1.19 fold enrichment (6-mer frequency, TF over GST control)"
same,binding signal,HSF1,"1.61 fold enrichment (6-mer frequency, TF over GST control)"
same,binding signal,SPIC,"1.43 fold enrichment (6-mer frequency, TF over GST control)"
same,binding signal,ELF4,"1.26 fold enrichment (6-mer frequency, TF over GST control)"
same,binding signal,ELK4,"1.29 fold enrichment (6-mer frequency, TF over GST control)"
same,binding signal,ETV2,"1.34 fold enrichment (6-mer frequency, TF over GST control)"
same,binding signal,ELF3,"1.26 fold enrichment (6-mer frequency, TF over GST control)"
same,binding signal,CRX,"1.2 fold enrichment (6-mer frequency, TF over GST control)"
same,binding signal,ETV1,"1.26 fold enrichment (6-mer frequency, TF over GST control)"
